Data published in ChEMBL document CHEMBL4513216, “Probing the Open Global Health Chemical Diversity Library for Multistage-Active Starting Points for Next-Generation Antimalarials” (ACS Infect Dis, 2020).
The campaign covered roughly 68,000 compounds. About 2,700 (4%) showed an effect of 50% or more. The full list was thinned out, with strong results kept by preference.

tested on: Plasmodium berghei; assay: Screen against P. berghei liver stage (PbLuc), transformed with Luciferase, at 2uM; format: functional, HepG2; conditions: tested at 2 uM

Going from CC(Cn1cncn1)NC(=O)NCC(C)(C)c1ccc(F)cc1 (stereo unspecified) to NC(=O)C(NC1CCN(Cc2ccc(F)cc2)CC1)c1ccccc1 (stereo unspecified), the INHIBITION falls from 38.1% to -15.03%.

Compared with NC(=O)C(NC1CCN(CC2CCCCC2)CC1)c1ccc(F)cc1 (stereo unspecified), NC(=O)C(NC1CCN(CC2CCCCC2)CC1)c1ccccc1 (stereo unspecified) is lower in INHIBITION: 65.76% for the first, 15.27% for the second.

Going from COc1ccc(C[C@H]2CN(Cc3ccoc3)CC[C@H]2OC)cc1 to CO[C@H]1CCN(Cc2cnn(C)c2)[C@@H]2CN(Cc3ccncc3)C[C@H]12, the INHIBITION falls from 10.71% to -22.28%.

Going from N#Cc1ccnc(N2CCC(c3nccn3Cc3cscn3)CC2)c1 to CCn1cc(C2CCN(Cc3ccnc(N(C)C)c3)CC2)cn1, the INHIBITION falls from 45.58% to 5.17%.

First: Cn1cccc1C(=O)N1CCC2(CCN2c2ncccn2)C1 (stereo unspecified)
Second: Cn1ccc(C(=O)N2CCC3(CCN3c3ncccn3)C2)n1 (stereo unspecified)
The INHIBITION of the first is lower: 27.42% for the first, 53.38% for the second.

First: Cn1ccnc1C(=O)N1CCC2(CCN2c2ncccn2)C1 (stereo unspecified)
Second: c1cnc(N2CCC3(CN(CC4CCOC4)C3)C2)nc1 (stereo unspecified)
The INHIBITION of the first is lower: 6.07% for the first, 24.54% for the second.

Compared with CCN1CCn2c(C)cnc2C12CCN(C(=O)NCC(C)C)CC2, CCN1Cc2ccccc2CC2(CCN(C(=O)N(C)C)CC2)C1=O is higher in INHIBITION: -29.74% for the first, 14.94% for the second.

Compared with COc1cccn(Cc2nnc(-c3cccnc3)o2)c1=O, CC1CN(Cc2cccnc2)CCN1c1ccc2nncn2n1 (stereo unspecified) is lower in INHIBITION: -16.19% for the first, -68.26% for the second.

First: CCC(C)(C)NC(=O)COC(=O)c1cc(C)ccc1NC(=O)N(C)C
Second: Cc1ccc(NC(=O)N(C)C)c(C(=O)OCC(=O)NC(C)C(C)C)c1 (stereo unspecified)
The INHIBITION of the first is higher: 60.64% for the first, 20.34% for the second.

Compared with Cc1ccc(NC(=O)N(C)C)c(C(=O)OCC(=O)NC2CCCC2)c1, COCC(=O)NCc1cccc(OCCN(C)C2CCOCC2)c1 is lower in INHIBITION: 49.71% for the first, 6.07% for the second.

Going from Cc1cc2ncc(C(C)NCc3cccnc3)c(C)n2n1 (stereo unspecified) to CO[C@@H]1CCN(Cc2cnn(C)c2)[C@@H]2CN(Cc3cccnc3)C[C@@H]21, the INHIBITION rises from 19.6% to 51.05%.

First: CCc1ccccc1C(=O)NS(=O)(=O)CCCC#N
Second: CCC(C)C(=O)NCc1cccc(OCCN(C)C2CCOCC2)c1 (stereo unspecified)
The INHIBITION of the first is lower: -32.8% for the first, -13.37% for the second.

Compared with COCC1c2nnn(CC3CC3)c2CCN1C(=O)c1cnccn1 (stereo unspecified), CC(C)C1CN(Cc2c[nH]cn2)CCCN1CC1CC1 (stereo unspecified) is lower in INHIBITION: 1.92% for the first, -28.5% for the second.

Going from c1ccc(NC[C@@H]2CCC[C@@H]3CN(Cc4nccs4)C[C@@H]32)nc1 to CO[C@H]1CCN(Cc2cnn(C)c2)[C@@H]2CN(Cc3cccnc3)C[C@H]12, the INHIBITION rises from 38.11% to 39.06%.

Going from CC1CN(Cc2nccn2C)CCN1c1ccc2nncn2n1 (stereo unspecified) to CC1CN(Cc2cnn(C)c2)CCN1c1ccc2nncn2n1 (stereo unspecified), the INHIBITION rises from 3.9% to 62.13%.

First: Cc1cc(CN2CCN(c3ccc4nncn4n3)C(C)C2)no1 (stereo unspecified)
Second: Cc1cnc(CN2CCN(c3ccc4nncn4n3)C(C)C2)cn1 (stereo unspecified)
The INHIBITION of the first is lower: -54.33% for the first, 6.12% for the second.

Going from Cc1ncc(CN2CCN(c3ccc4nncn4n3)C(C)C2)s1 (stereo unspecified) to Cn1nc(C(=O)N2CCCC(n3cncn3)C2)ccc1=O (stereo unspecified), the INHIBITION falls from 64.71% to 8.06%.

First: O=c1c(-c2ccnc(NC3CCCCC3)n2)cnc2sc(Cl)cn12
Second: Clc1cccc(C2CCN(c3ncnc4c3CCNC4)C2)c1 (stereo unspecified)
The INHIBITION of the first is lower: 10.83% for the first, 36.79% for the second.

Going from Cn1c(C(=O)N2CC[C@@]3(O)CCCC[C@H]3C2)cc2ccccc21 to COCCn1cnc(-c2nc(C(=O)N3CCOCC3)c3ccccn23)c1, the INHIBITION rises from 5.04% to 11.37%.

First: CS(=O)(=O)N1CCCC12CCCN(S(=O)(=O)c1cccc(F)c1)C2 (stereo unspecified)
Second: c1cnc(N2CCC3(CCN(CC4CCOC4)CC3)CC2)nc1 (stereo unspecified)
The INHIBITION of the first is lower: 32.41% for the first, 42.27% for the second.

Going from CC(C)(C)c1nc(CN2CCC(N3CCCCC3)CC2)no1 to CN(Cc1n[nH]c2c1CCCC2)c1nc(C2CC2)nc2c1CCNCC2, the INHIBITION falls from 40.47% to 14.55%.

Compared with O=C1CN(C(=O)c2cc3ccc(Br)cc3[nH]2)CCN1, O=C1CN(C(=O)c2cc3c(F)cc(Br)cc3[nH]2)CCN1 is lower in INHIBITION: 57% for the first, -10% for the second.

Compared with Cc1cc(C)c2cc(C(=O)N3CCNC(=O)C3)[nH]c2c1, CC(C)NC(=O)CS(=O)(=O)Cc1cc(Cl)c2c(c1)OCCO2 is lower in INHIBITION: 19.48% for the first, 14.82% for the second.

Going from CCOc1ccc(Cl)c(C(=O)N(C)C)n1 to CC(C)CC(=O)NCc1cccc(OCCN(C)C2CCOCC2)c1, the INHIBITION rises from -23.4% to 74.08%.

First: Cc1cnn(C2CN(CCOc3ccccc3C#N)C2)c1
Second: c1cnc(N2C[C@H]3CN(CC4CCOC4)C[C@H]3C2)nc1 (stereo partly specified)
The INHIBITION of the first is lower: -21.72% for the first, 55.44% for the second.

For CC(CN1CCOCC1)NC(=O)N(C)Cc1ccc(Cl)s1 (stereo unspecified), the INHIBITION was 2.8%.
